The values below come from PubChem BioAssay (NCI).

Test systems include NCI-H23 lung; NCI-H460 lung; A549/ATCC NSCLC; 786-0 renal; COLO 205 colon.
Common to all, as to test: NCI-60 one-dose screen, 48 h (100 = growth as untreated, 0 = no growth, -100 = all killed)
The next experiment concerns NCI-H226 lung. To be noted: 10 µM unless noted.
In the next experiment the test system is NCI-H322M lung. The note with it: 10 µM unless noted.
In another experiment the test system is HOP-62 NSCLC. To be noted: 10 µM unless noted.
Another experiment has as its system HOP-92 NSCLC. To be noted: 10 µM unless noted.
The subject of a further experiment is NCI-H522 lung. To be noted: 10 µM unless noted.

Where “and” joins values, the source holds several entries; their conditions need not be identical. Identical values can stand only once. This is part of a sample that, as a whole, favours compounds with a hit. Of some 83,000 tested, about 20% had one in any assay.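 Results are percent growth after 48 hours of single-concentration exposure. 100 means growth as in untreated cells, lower positive values show inhibition; negative values down to -100 show cell death.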 Calls of active or inactive are those of the source. Rule for the calls: active = growth percent below 10; inactive = the rest.

Regarding `CN(C)c1ccc(C(=N)c2ccc(N(C)C)cc2)cc1`, the growth with NCI-H23 lung (10 µM unless noted) is 56.4% (inactive) and 41.9% (inactive); in the experiment with NCI-H226 lung, 74.5% (inactive) and 47.3% (inactive); in the experiment on NCI-H322M lung it was 58.1% (inactive) and 60.9% (inactive); with HOP-62 NSCLC, 26.3% (inactive) and 37.2% (inactive); with NCI-H460 lung (10 µM unless noted) it was 9.11% (active) and 15.7% (inactive); in the experiment on HOP-92 NSCLC it was 32.5% (inactive) and 27.5% (inactive). Also, the growth with NCI-H522 lung was -23.9% (active) and 17.8% (inactive); in the experiment with A549/ATCC NSCLC (10 µM unless noted), 32% (inactive) and 24.2% (inactive); in the experiment with 786-0 renal (10 µM unless noted) it was 47.4% (inactive) and 40.2% (inactive); in the experiment with COLO 205 colon (10 µM unless noted), 17.5% (inactive) and 13.2% (inactive).
With `S=c1nc[nH]c2nc[nH]c12`, the growth in the experiment with NCI-H23 lung (10 µM) is 31.9% (inactive); in the experiment with NCI-H23 lung (50 µM), 21.3% (inactive); with NCI-H226 lung, 46.3% (inactive); in the experiment on NCI-H322M lung it was 33% [50 µM] (inactive); in the experiment on NCI-H460 lung (10 µM) it was 45.3% (inactive); in the experiment with NCI-H460 lung (50 µM), 26.9% (inactive). Further, the growth in the experiment with HOP-92 NSCLC is 51% [50 µM] (inactive); in the experiment with A549/ATCC NSCLC (10 µM), 84.8% (inactive); in the experiment with A549/ATCC NSCLC (50 µM) it was 48.2% (inactive); in the experiment on 786-0 renal (10 µM) it was 17.3% (inactive); in the experiment with 786-0 renal (50 µM) it was 25.9% (inactive); in the experiment with COLO 205 colon (10 µM) it was 35.2% (inactive). The growth in the experiment with COLO 205 colon (50 µM) was 6.94% (active).
With `O=C1c2ccccc2CN1c1ccccc1`, the growth in the experiment with NCI-H23 lung (10 µM unless noted) is 94.2% (inactive); in the experiment with NCI-H226 lung it was 98.8% (inactive); with NCI-H322M lung, 107% (inactive); in the experiment on HOP-62 NSCLC, 107% (inactive); in the experiment with NCI-H460 lung (10 µM unless noted), 103% (inactive); with HOP-92 NSCLC, 104% (inactive). Also, the growth in the experiment with NCI-H522 lung was 74.7% (inactive); in the experiment on A549/ATCC NSCLC (10 µM unless noted), 91.4% (inactive); in the experiment on 786-0 renal (10 µM unless noted) it was 94.7% (inactive).
In the case of `COc1cc(C2c3cc4c(cc3C(OC(=O)C[n+]3ccccc3)C3COC(=O)C23)OCO4)cc(OC)c1OC` (configuration not stated), the growth with NCI-H23 lung (10 µM unless noted) is 20.8% (inactive); with NCI-H226 lung, 22.5% (inactive); with NCI-H322M lung, 33% (inactive); in the experiment on HOP-62 NSCLC, 19.3% (inactive); in the experiment with NCI-H460 lung (10 µM unless noted), 4.91% (active); in the experiment on HOP-92 NSCLC, 71.5% (inactive). The growth with NCI-H522 lung is -23.4% (active); with A549/ATCC NSCLC (10 µM unless noted), 7.1% (active); in the experiment with 786-0 renal (10 µM unless noted) it was 25.8% (inactive); in the experiment with COLO 205 colon (10 µM unless noted), -56.3% (active).
In the case of `CCN(CC)CCO/N=C1\CC(c2ccc(OC)c(OC)c2)Oc2ccccc21` (configuration not stated), the growth with NCI-H23 lung (10 µM unless noted) is 96.2% (inactive); in the experiment with NCI-H226 lung, 84.7% (inactive); in the experiment with NCI-H322M lung, 94.8% (inactive); in the experiment with HOP-62 NSCLC it was 104% (inactive); in the experiment with NCI-H460 lung (10 µM unless noted) it was 104% (inactive); with HOP-92 NSCLC it was 79.6% (inactive). In addition, the growth in the experiment with NCI-H522 lung was 88.2% (inactive); in the experiment with A549/ATCC NSCLC (10 µM unless noted), 97% (inactive); in the experiment on 786-0 renal (10 µM unless noted), 81.1% (inactive); with COLO 205 colon (10 µM unless noted), 97.5% (inactive).
As for `O=C(c1ccncc1)c1c(Cc2ccccc2)ccc2ccccc12`, the growth in the experiment on NCI-H23 lung (10 µM unless noted) was 55.2% (inactive); in the experiment on NCI-H226 lung, 82.5% (inactive); in the experiment with NCI-H322M lung, 74.2% (inactive); in the experiment with HOP-62 NSCLC, 95.1% (inactive); in the experiment with NCI-H460 lung (10 µM unless noted), 89.8% (inactive); with HOP-92 NSCLC, 82% (inactive). The growth with NCI-H522 lung is 27.8% (inactive); in the experiment on A549/ATCC NSCLC (10 µM unless noted), 72.2% (inactive); in the experiment with 786-0 renal (10 µM unless noted), 104% (inactive); with COLO 205 colon (10 µM unless noted), 87% (inactive).
As for `O=S(=O)(O)c1ccc2cc(O)ccc2c1`, the growth was 98.3% (inactive) in the experiment on NCI-H23 lung (10 µM unless noted); 98% (inactive) in the experiment on NCI-H226 lung; 99.2% (inactive) in the experiment with NCI-H322M lung; 99.7% (inactive) in the experiment with HOP-62 NSCLC; 102% (inactive) with NCI-H460 lung (10 µM unless noted); 88.8% (inactive) with HOP-92 NSCLC. The growth is 90% (inactive) with NCI-H522 lung, 111% (inactive) in the experiment with A549/ATCC NSCLC (10 µM unless noted), 104% (inactive) with 786-0 renal (10 µM unless noted) and 103% (inactive) with COLO 205 colon (10 µM unless noted).
On to `N#Cc1c(N)nc2c(c(-c3ccc(Cl)cc3)nn2-c2ccccc2)c1C#N`, for which the growth in the experiment on NCI-H23 lung (10 µM unless noted) is 93.7% [100 µM] (inactive); in the experiment with NCI-H226 lung, 97.1% [100 µM] (inactive); in the experiment on NCI-H322M lung, 104% [100 µM] (inactive); in the experiment on HOP-62 NSCLC, 96.1% [100 µM] (inactive); in the experiment with NCI-H460 lung (10 µM unless noted), 96.8% [100 µM] (inactive); with HOP-92 NSCLC it was 90.8% [100 µM] (inactive). Further, the growth in the experiment with NCI-H522 lung is 102% [100 µM] (inactive); in the experiment with A549/ATCC NSCLC (10 µM unless noted), 94.9% [100 µM] (inactive); in the experiment with 786-0 renal (10 µM unless noted), 72.2% [100 µM] (inactive); with COLO 205 colon (10 µM unless noted), 117% [100 µM] (inactive).
`COc1ccc(/C=N/NC(N)=S)cc1`: the growth in the experiment on NCI-H23 lung (10 µM unless noted) was 89.2% (inactive); with NCI-H226 lung, 105% (inactive); in the experiment with NCI-H322M lung, 103% (inactive); in the experiment on HOP-62 NSCLC, 93.4% (inactive); with NCI-H460 lung (10 µM unless noted), 103% (inactive); in the experiment with HOP-92 NSCLC it was 68.4% (inactive). For the same molecule, the growth in the experiment on NCI-H522 lung is 89.4% (inactive); in the experiment with A549/ATCC NSCLC (10 µM unless noted), 82.1% (inactive); in the experiment with 786-0 renal (10 µM unless noted), 98.3% (inactive); in the experiment with COLO 205 colon (10 µM unless noted) it was 106% (inactive).
For the molecule `Nc1ccc2ccc(NS(=O)(=O)N3CCCCC3)cc2c1`, the growth was 43.8% (inactive) in the experiment with NCI-H23 lung (10 µM unless noted); 15.2% (inactive) in the experiment with NCI-H226 lung; 50.9% (inactive) in the experiment with NCI-H322M lung; 35.4% (inactive) in the experiment with HOP-62 NSCLC; 7.56% (active) in the experiment with NCI-H460 lung (10 µM unless noted); 68% (inactive) with HOP-92 NSCLC. The growth is 47.5% (inactive) in the experiment on NCI-H522 lung, 39.3% (inactive) with A549/ATCC NSCLC (10 µM unless noted), 30.7% (inactive) in the experiment on 786-0 renal (10 µM unless noted) and -40.9% (active) in the experiment on COLO 205 colon (10 µM unless noted).
For the molecule `OCc1ccccc1F`, the growth is 88% (inactive) in the experiment with NCI-H23 lung (10 µM unless noted); 103% (inactive) in the experiment on NCI-H226 lung; 105% (inactive) in the experiment on NCI-H322M lung; 97.3% (inactive) in the experiment on HOP-62 NSCLC; 48.1% (inactive) in the experiment on NCI-H460 lung (10 µM unless noted); 106% (inactive) in the experiment on HOP-92 NSCLC. Besides, the growth in the experiment with NCI-H522 lung is 71.1% (inactive); in the experiment on A549/ATCC NSCLC (10 µM unless noted), 93.4% (inactive); in the experiment with 786-0 renal (10 µM unless noted) it was 101% (inactive); with COLO 205 colon (10 µM unless noted) it was 92.3% (inactive).
Take `O=c1[nH]nnc2cc(Cl)ccc12`: the growth in the experiment with NCI-H23 lung (10 µM unless noted) is 94.4% (inactive) and 92.2% (inactive); in the experiment on NCI-H226 lung, 104% (inactive) and 93.2% (inactive); in the experiment on NCI-H322M lung, 110% (inactive) and 115% (inactive); with HOP-62 NSCLC, 105% (inactive) and 89.1% (inactive); with NCI-H460 lung (10 µM unless noted), 114% (inactive) and 101% (inactive); with HOP-92 NSCLC, 109% (inactive). The growth in the experiment with NCI-H522 lung was 103% (inactive) and 106% (inactive); in the experiment with A549/ATCC NSCLC (10 µM unless noted) it was 101% (inactive); with 786-0 renal (10 µM unless noted), 117% (inactive) and 94.5% (inactive); with COLO 205 colon (10 µM unless noted), 112% (inactive) and 117% (inactive).
